This is an account of results in PubChem BioAssay AID1558 (National Center for Advancing Translational Sciences (NCATS), 2009).

Records with an inconclusive call do not appear. Where a call stands in place of a potency, no number is given. Activity calls are given as the source filed them. Calls come from the whole dose curve; as a rule, active = well fitted inhibition curve with a large enough effect; inconclusive = small, poorly fitted or top-dose-only effect; inactive = flat fitted curve, though single readings scatter.

Sequence of Microtubule-associated protein tau (Homo sapiens) (P10636 561-689 P618L limits assumed): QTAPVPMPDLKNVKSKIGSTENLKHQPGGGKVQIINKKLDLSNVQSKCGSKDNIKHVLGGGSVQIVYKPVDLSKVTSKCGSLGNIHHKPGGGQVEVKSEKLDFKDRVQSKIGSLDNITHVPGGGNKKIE

For this experiment, the target named is Microtubule-associated protein tau (Homo sapiens) (UniProt P10636). The experiment is described as follows: Confirmation Concentration-Response Assay for Inhibitors of Tau Fibril Formation, Thioflavin T Binding. The following applies: recombinant tau K18 P301L (four-repeat tau fragment) heparin fibrillization, ThT fluorescence; series mostly up to 100 µM. The procedure, abridged:
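ThT fluorescence (450/510 nm), read 1 hr after adding 30 uM final dye, reported fibril formation in concentration-response format. Before that, 15 uM K18 P301L tau with 0.24 uM Alexa 594-labeled tracer aggregated 6 hr at 37 C with 20 uM heparin and compound, pH 7 acetate buffer.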
With `O=C(Cc1ccccc1)Nc1sc2c(c1C(=O)Nc1ccc(Cl)cc1)CCOC2`, the Potency result is “inactive”.

Regarding `Nc1scc2c(CO)nn(-c3ccccc3)c(=O)c12`, the Potency is 3.98 µM (active).

With `CCOC(=O)c1nn(-c2cccc(C(F)(F)F)c2)c(=O)c2c(N)scc12`, the Potency is 0.891 µM (active).

For the compound `Cc1ccc(NCc2cc3cc4c(cc3n(CC(=O)Nc3ccc(C)cc3)c2=O)OCCO4)cc1`, the Potency result is “inactive”.

Regarding `Cn1cc(Cl)c(C(=O)Nc2cccc(Cl)c2Cl)n1`, the Potency entry was “inactive”.

As to `Cc1cccc(NC(=O)c2c(NC(=O)c3ccccc3)sc3c2CCCC3)c1`, the Potency is 7.94 µM (active).

Regarding `CC(=O)Nc1nc(C)c(-c2csc(Nc3ccc(O)cc3)n2)s1`, the Potency was 15.8 µM (active).

With `COc1ccc(OC)c(NC(=O)c2c(NCc3cccs3)sc3c2CCCC3)c1`, the Potency entry was “inactive”.

`Cc1[nH]c(=O)c(C#N)cc1-c1ccncc1`: the Potency entry is “inactive”.

Take `COc1ccc2c(c1)c(CC(=O)Nc1ccc(C(C)=O)cc1)c(C)n2C(=O)c1ccc(Cl)cc1`: the Potency result was “inactive”.

Consider `CN(C)c1ccc(-c2cc[nH]c(=O)c2N)cc1`, for which the Potency is 1.58 µM (active).

On to `COC(=O)C1CCc2sc(N)c(C(=O)OCc3ccccc3)c21` (stereo not given), for which the Potency result was “inactive”.

On to `COC(=O)C1CCc2sc(NC(=O)Cc3ccccc3)c(C(=O)Nc3ccc(Cl)cc3)c21` (stereo not given), for which the Potency entry was “inactive”.

In the case of `Cc1ccc(C(=O)Nc2nc(=O)n(C(=O)CC(C)C)s2)cc1`, the Potency entry is “inactive”.

Take `COc1ccc(NC(=O)c2c(NC(=O)Cc3ccccc3)sc3c2CCCC3)cc1`: the Potency result was “inactive”.
